# An excerpt weighted towards active compounds, which were near 2.2% of everything screened.
# PfM18AAP inh = blocks P. falciparum M18 aspartyl aminopeptidase. recombinant PfM18AAP, H-Glu-NHMec fluorogenic cleavage. inhibition, % at 7.35 µM. actives 1.2% (n = 290,000). AID 1822;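 active means inhibition above the campaign mean inhibition over all tested compounds plus 3 SD, cut at about 28% in these data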;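 further: 0% = plate median of test compound wells and 100% = 2 mM ZnCl2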
# PLCb3 inh = blocks human PLC-beta3 enzyme activity. inhibition, % at 12.2 µM. actives 0.18% (n = 370,000). Purified PLC-beta3, fluorogenic substrate, fluorescence. Q01970;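 further: 0% = median of compound wells on plate and 100% = full blocker control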
# PLC-gamma1 inh = blocks human PLC-gamma1 enzyme activity. purified PLC-gamma1, fluorogenic substrate, fluorescence. inhibition, % at 12.2 µM. actives 0.84% (n = 370,000). P19174; in the data active means inhibition above about 9.5%
# Rce1 inh = blocks yeast Ras-converting enzyme; calls only; Q03530; AID 2563; actives 0.27% (n = 290,000); yeast membranes, quenched prenylated peptide cleavage fluorescence;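 active means fall in fluorescence gain of 50% or more versus controls, with final raw signal at or below 3038400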;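 further: plate controls were neutral control wells for no effect and wells lacking membranes for full effect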
# GC-B act = GC-B (human) receptor activation; HEK293-GC-B cells, CNP EC30, cGMP TR-FRET; 0% at EC30 CNP, 100% saturating CNP; P20594; activation, % at 10 µM; AID 1920062; actives 0.11% (n = 370,000);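 active means activation at 10 µM reaching about 35% in either raw or pattern-adjusted values, limit read from the data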
# NPR1 activator = GC-A (human) enzyme activation; P16066; HEK293 GC-A cells, cGMP TR-FRET, EC30 ANP; 0% at EC30 ANP, 100% saturating ANP; activation, % at 10 µM; actives 0.14% (n = 370,000); AID 1671463; in the data active means activation above about 40%
# Target sequence (P16066 whole entry, looked up): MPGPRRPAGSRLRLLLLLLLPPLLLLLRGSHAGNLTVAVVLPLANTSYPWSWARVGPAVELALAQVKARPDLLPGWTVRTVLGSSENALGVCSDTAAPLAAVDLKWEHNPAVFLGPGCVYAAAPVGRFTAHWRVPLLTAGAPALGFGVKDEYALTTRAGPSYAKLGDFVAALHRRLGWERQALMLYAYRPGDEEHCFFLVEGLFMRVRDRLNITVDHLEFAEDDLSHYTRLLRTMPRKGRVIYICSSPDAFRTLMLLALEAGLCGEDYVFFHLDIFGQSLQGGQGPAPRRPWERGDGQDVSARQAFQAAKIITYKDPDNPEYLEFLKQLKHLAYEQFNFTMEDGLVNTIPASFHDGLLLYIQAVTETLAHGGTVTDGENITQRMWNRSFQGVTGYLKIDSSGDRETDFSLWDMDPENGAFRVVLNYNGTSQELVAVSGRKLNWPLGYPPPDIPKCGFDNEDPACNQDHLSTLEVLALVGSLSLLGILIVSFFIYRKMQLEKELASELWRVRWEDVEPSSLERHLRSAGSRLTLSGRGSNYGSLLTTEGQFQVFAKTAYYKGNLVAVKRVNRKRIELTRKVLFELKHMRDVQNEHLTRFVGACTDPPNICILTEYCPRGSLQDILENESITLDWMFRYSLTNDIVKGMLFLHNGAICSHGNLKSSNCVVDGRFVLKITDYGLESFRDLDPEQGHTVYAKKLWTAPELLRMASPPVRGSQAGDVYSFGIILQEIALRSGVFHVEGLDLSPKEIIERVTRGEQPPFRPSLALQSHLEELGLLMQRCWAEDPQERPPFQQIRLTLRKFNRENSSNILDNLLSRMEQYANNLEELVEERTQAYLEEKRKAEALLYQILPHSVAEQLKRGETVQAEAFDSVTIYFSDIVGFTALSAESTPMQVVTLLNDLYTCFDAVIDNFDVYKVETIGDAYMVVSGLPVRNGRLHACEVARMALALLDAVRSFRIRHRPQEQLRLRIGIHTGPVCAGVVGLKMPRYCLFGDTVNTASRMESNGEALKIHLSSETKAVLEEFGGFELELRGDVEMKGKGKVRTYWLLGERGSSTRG
# PLCgamma1 ctr = inhibits human PLC-gamma1 in PLC-beta3 counter-screen | shares compounds with PLC-gamma1 inh | purified PLC-gamma1, fluorogenic substrate, fluorescence | inhibition, % at 12.3 µM | actives 3.1% (n = 3,300); in the data active means inhibition above about 9.5%
# PLCb3 confirm = confirmation of human PLC-beta3 inhibitors. shares compounds with PLC-gamma1 inh. purified PLC-beta3, fluorogenic substrate fluorescence. inhibition, % at 12.3 µM. actives 1% (n = 3,300). AID 743261
# An asterisk follows results filed as active; i = inactive; . = no result shown. Unless noted, no stated cut-off is given here; in the data, active means inhibition above about 11%; inactive means the rest.
SMILES,PfM18AAP inh,PLCb3 inh,PLC-gamma1 inh,Rce1 inh,GC-B act,NPR1 activator,PLCgamma1 ctr,PLCb3 confirm
Cc1cc(C)c(OCCN2CCCC2)c(Cl)c1,-5,-3,0,i,-2,3,.,.
CS(=O)(=O)N(CCc1ccccc1)CC(=O)N1CCCCCC1,.,13*,2,.,-1,3,-7,-3
COC(=O)[C@H]1C[C@]2(C/C=C(\C)CCC=C(C)C)c3ccccc3N[C@H]2N1,.,-1,0,.,0,2,.,.
COC(=O)[C@H](C)NC(=O)[C@@H]1CCCN1C(=O)CNP(=O)(OCc1ccccc1)OCc1ccccc1,.,4,2,.,-9,0,.,.
CO[C@H]([C@H](C)/C=C/N(C)C=O)[C@@H](C)C(O)CC[C@H](C)[C@H](O)[C@H](C)[C@H]1OC(=O)/C=C/C(C)=C/C[C@H](O)C[C@@H]2C=CC[C@@H](C[C@H](OC)[C@@]3(CO3)[C@@H](OC)C[C@@H](OC)[C@@H]1C)O2 (stereo partly drawn),.,-5,2,.,-25,-31,.,.
COCCN(Cc1ccccc1)C(=S)Nc1ccc(Cl)cc1,1,-6,13*,i,0,0,-1,-3
Cc1ncc([N+](=O)[O-])n1CCOC(=O)c1ccccc1,0,13*,10*,i,-1,-2,-3,0
O=C(COC(=O)c1ccc(S(=O)(=O)NCc2ccco2)cc1)Nc1ccccc1OC(F)F,10,12*,5,i,-4,0,-6,-1
Cc1ccc(C(=O)/C=C\C(=O)c2ccc(C)cc2)cc1,-10,-2,3,i,13,16,.,.
COc1ccc(/C=N/NC(=O)c2ccc3c(c2)OCCO3)cc1[N+](=O)[O-],-7,-3,11*,i,-7,0,-10,-3
CCOC(=O)Cn1nnc(-c2ccccc2)n1,-10,14*,3,i,-2,-1,-2,2
CC(C)Oc1ccc(C(=O)Nc2ccc([N+](=O)[O-])cc2)cc1,0,0,10*,i,4,0,-3,-1
S=C(Nc1ccc(Cl)cc1)c1nc2ccccc2[nH]1,2,8,6,i,-5,6,.,.
COc1ccc(Nc2nc(C)nc3c2nnn3Cc2ccccc2Cl)c(OC)c1,-8,-14,-11,i,2,1,.,.
CCC(C)C(=O)OCC1(c2ccc(C)cc2OC(=O)C(C)C)CO1 (stereo not drawn),.,2,3,.,0,1,.,.
CCOc1cc(C)c(Cl)cc1S(=O)(=O)NC1CC(C)(C)NC(C)(C)C1,-13,6,10*,i,11,-5,-8,-4
N=c1sccn1CC(=O)NC(=O)NC1CCCC1,-4,4,17*,i,1,-1,3,4
COc1ccc(C(C)NC(=S)NCc2ccc(F)cc2)cc1OC (stereo not drawn),-2,-7,17*,i,2,-2,3,3
O=C1CC(=C(c2ccccc2)c2ccccc2)C(=O)N1CCCCN1CCN(c2cccc(Cl)c2)CC1,-4,11*,20*,i,1,-13,-1,2
COC(=O)[C@H](C(C)C)N(Cc1cn(CC2CCCCC2)nn1)S(=O)(=O)c1ccc(F)cc1Br,.,1,4,.,-1,2,.,.
CO/N=C/C(C#N)=C/c1ccc(OC)cc1,4,7,15*,i,-5,4,-2,1
O=[N+]([O-])c1ccc(NCc2ccncc2)cc1,0,1,13*,i,5,-4,-6,-5
COC(=O)C1CN(CC(C)C)CCS(=O)(=O)N1Cc1ccc(C(F)(F)F)cc1 (stereo not drawn),.,3,-1,.,0,-4,.,.
O=C(Oc1cccc(C(=S)N2CCCCC2)c1)c1ccccc1,0,-8,4,i,3,3,.,.
CCOC(=O)[C@]12CCCC=C1N(Cc1ccc(OC)cc1)C(=O)[C@@H]2CC(=O)N1CCC(c2ccccc2)CC1,.,0,3,.,-3,-5,.,.
Cc1ccc(C(=O)Oc2coc(CSc3nnc(NC(=O)C4CC4)s3)cc2=O)cc1C,1,8,11*,.,-3,-4,1,1

# Screening results (PubChem BioAssay)
